Experimental data as given in PubChem BioAssay (NCATS).
Where “and” joins values, the source holds several entries; their conditions need not be identical. Equal entries are not always repeated. Inconclusive results are not listed. More than one record can exist for a structure, and the calls need not agree. Calls of active or inactive are those of the source. Calls follow the shape of the dose curve; as a rule, active = well fitted inhibition curve with a large enough effect; inconclusive = small, poorly fitted or top-dose-only effect; inactive = flat fitted curve, though single readings scatter.

assay: P-glycoprotein substrates identified in KB-8-5-11 adenocarcinoma cell line, qHTS therapeutic library screen (AID 1346987); conditions: KB-8-5-11 (P-gp overexpressing) viability, CellTiter-Glo, 72 h; series mostly up to 44.5 µM; activity change, negative = cytotoxicity: at the top concentration; also: nearly all actives have a fitted effect of over 65% in size
Method in brief: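 KB-8-5-11: colchicine-selected sub-line of KB-3-1 over-expressing P-gp; assay medium lacked colchicine. 72 h drug exposure at 37 degree C, CellTiter-Glo.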
% is scaled to controls: 0 for no effect and ±100 for the full control effect; potency is read from the fitted curve at half-maximal effect.

Compound | activity change, negative = cytotoxicity | Potency
CC(C)=CC1C(C(=O)OCc2cccc(Oc3ccccc3)c2)C1(C)C (stereo not drawn) | -23.4% (inactive) | –
COC1(CS(=O)c2ccccc2)CCN(CCc2c[nH]c3ccc(F)cc23)CC1 (stereo not drawn) | -10.5% (inactive) | –
C=C1CC[C@@]2(O)[C@H]3Cc4ccc(O)c5c4[C@@]2(CCN3CC2CC2)[C@H]1O5 | 10.9% (inactive) | –
CC(C)(C)NCC(O)c1cc(Cl)c(N)c(Cl)c1 (stereo not drawn) | -11.1% (inactive) | –
N[C@@H](Cc1ccc(Oc2cc(I)c(O)c(I)c2)c(I)c1)C(=O)O | -1.25% (inactive) | –
O=c1oc2ccccc2c(O)c1C(CC(O)c1ccc(-c2ccc(Br)cc2)cc1)c1ccccc1 (stereo not drawn) | -0.0039% (inactive) | –
Oc1cc(Cl)ccc1Oc1ccc(Cl)cc1Cl | – | inactive and 31.6 µM (active)
Oc1ccccc1-c1ccccc1 | -0.365% (inactive) | –
CCOP(=S)(OCC)Oc1cc(C)nc(C(C)C)n1 | 7.58% (inactive) | –
COC[C@@H](NC(C)=O)C(=O)NCc1ccccc1 | 3.9% (inactive) | –
OCCOc1ccccc1 | – | inactive
NP(N)(=O)NC(=O)c1ccc(F)cc1 | 11.7% (inactive) | –
CNC(=O)c1ccc(N2C(=S)N(c3ccc(C#N)c(C(F)(F)F)c3)C(=O)C23CCC3)cc1F | – | inactive
